Bioassay records: PubChem BioAssay, National Center for Advancing Translational Sciences (NCATS)
HCMV antiviral = inhibitors of human cytomegalovirus; HFF cells, HCMV-luciferase reporter, 72 h; stronger effect = lower value; actives 4.5% (n = 410,000); activity change, negative = inhibition, % at 57.5 µM; AID 1259415; in the data active = activity change below about -60%; inconclusive = no clear call, values can overlap the other calls; inactive = above about -39%
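Human foreskin fibroblasts infected with luciferase-reporter HCMV at MOI 1 PFU/cell, compounds at two doses. Luciferase measured 72 h post infection; normalized to buffer-only basal and Salinomycin (10uM) controls.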
LASV entry inh = Lassa virus entry inhibition; Lassa virus pseudotype entry inhibition, cell reporter; Potency, µM (titrated, usually from 37.9 µM), for the others: at the top dose activity change, negative = inhibition, actives largely listed as inhibitors; actives 1.2% (n = 300,000); calls by dose curve; tested in HEK293 cells; note: potency is the fitted concentration of half-maximal effect; nearly all actives have a fitted effect of over 50% in size
VACV mCherry inh = inhibitors of vaccinia virus infection (mCherry reporter signal); Vaccinia virus mCherry reporter infection, fluorescence; Potency, µM (highest dose often 36.5 µM), for the others: at the highest dose activity change, negative = inhibition, usual class: inhibitors; actives 0.63% (n = 310,000); AID 720579; calls by dose curve; tested in A549 cells; note: potency is the fitted concentration of half-maximal effect; nearly all actives have a fitted effect of over 35% in size
Marburg entry inh = inhibitors of Marburg virus binding or cell entry; Marburg virus pseudotyped entry inhibition, cell reporter; Potency, µM (top dose mostly 37.8 µM), for the others: at the highest dose activity change, negative = inhibition, hits mostly inhibitors; actives 1.8% (n = 300,000); calls by dose curve; tested in HEK293 cells; note: potency is the fitted concentration of half-maximal effect
FMDV antiviral = blocks foot and mouth disease virus. FMDV antiviral cell-based qHTS. Potency, µM (highest dose often 57.9 µM), without a hit: at the highest dose activity change, negative = inhibition, usual class: inhibitors. actives 1.2% (n = 410,000). AID 1159524; calls by dose curve; tested in HEK293T cells; note: read-out not given here; potency is the fitted concentration of half-maximal effect; nearly all actives have a fitted effect of over 45% in size
VACV Venus inh = inhibitors of vaccinia virus (Venus reporter); Vaccinia virus Venus reporter expression, fluorescence; Potency, µM (doses to about 36.5 µM), without a hit: at the highest dose activity change, negative = inhibition, actives largely listed as inhibitors; actives 0.46% (n = 330,000); AID 720580; calls by dose curve; tested in A549 cells; note: potency is the fitted concentration of half-maximal effect; nearly all actives have a fitted effect of over 30% in size
* hit, by the source's call; i = inactive; ? = inconclusive; . = not tested or not shown; ! = not active in a repeat; [ ] = remark or other dose. Compounds with a hit are over-represented: about 6.5% of the library has one in this group of screens. % is set by controls: 0 for no effect and ±100 for the full control effect.

SMILES | HCMV antiviral | LASV entry inh | VACV mCherry inh | Marburg entry inh | FMDV antiviral | VACV Venus inh
CN(C)S(=O)(=O)c1cccc(-c2nnc(-c3ccccc3)o2)c1 | -105* | 7% | . | ? | 15% | .
CCn1c(-c2ccccc2F)nc2cc(NC(C)=O)cc(C(=O)N(C)Cc3c(C)nc4ccccn34)c21 | . | . | -6% | . | 0% | 0%
CCOc1ccc(CC(=O)Nc2c3c(nn2C(C)(C)C)CS(=O)(=O)C3)cc1 | 34 | 12% | -13% | 33% | 2% | -3%
Fc1ccc(-n2cc(-c3ccccc3)[n+]3c2SCC3)cc1 | ? | 2% | . | -20% | -22% | .
COc1ccc(/C=C/C(=O)NC(=S)NNC(=O)c2ccco2)cc1 | 63 | 4.5µM* | . | ? | -15% | ?
CC(=O)c1ccccc1NC(C(=O)Nc1c(C)cccc1C)C1CC1 (centres undefined) | 4 | . | . | . | . | .
O=c1[nH][nH]c2c1[C@H](C1CCCC1)O[C@H](CCc1ccccc1)C2 | -20 | . | -6% | . | ? | -10%
Cc1nc(N2CCN(C(=O)c3ccco3)CC2)c2c3c(sc2n1)CCCC3 | -25 | -56% | ? | ? | . | -22%
COc1ccc(CCNc2ncnc3c2c(-c2ccccc2)cn3-c2cccc(Cl)c2)cc1OC | 25 | ? | -19% | . | 25µM* | -11%
C/C(=C\C(=O)c1ccccc1)NNC(=O)c1ccc(Cl)cc1 | -73* | ? | i | 3%[46.1 µM] | 2% | 17%
CC1(C)C=C2C(=NN(c3ccccc3)C(N)=C2C#N)CO1 | -16 | -13%[46.1 µM] | -23% | ? | 12% | 5%
Cc1ccc([N+](=O)[O-])cc1S(=O)(=O)Nc1cccc(S(=O)(=O)NC2=NCCC2)c1 | 60 | 17% | -1% | -4% | 39% | -11%
Cc1ccc(-n2ncc3c(N4CCCCCC4)ncnc32)cc1 | -99* | ? | -8% | . | 20µM* | 6%
O=C(Cc1ccccc1F)N1CCC(c2nc3c(nnn3Cc3cccc(Cl)c3)c(=O)[nH]2)CC1 | -62* | ? | -21% | -17%[46.1 µM] | -18% | -6%
CC(C)C1C(c2ccccc2)N(C)C(c2ccccc2)CC1(O)c1ccccc1 (centres undefined) | ? | ? | ? | 15µM* | -30% | -24%
COc1cc(CN2CCCC(n3cc(C(=O)N4CCCCC4)nn3)C2)cc(OC)c1OC (centres undefined) | . | . | 1% | . | -9% | -4%
CCOc1c(Br)cc(CNC2CCCCCCC2)cc1OC | -11 | . | . | . | ? | .
CC1CCc2c(sc(NC(=O)c3cccs3)c2C(=O)O)C1 (centres undefined) | -79* | . | . | . | 23% | .
CC(=O)Nc1ccccc1OCC(=O)NC(C)c1ccccc1 (centres undefined) | 76 | -3% | . | 0% | 3% | .
O=C(Nc1ccc(NC(=O)c2sc3ccccc3c2Cl)cc1)c1ccco1 | -76* | 1% | -18% | ? | ? | -7%
COc1ccc(CN(C(=O)c2snc(C(N)=O)c2N)C(C(=O)NC2CCCC2)c2ccc(OC)c(OC)c2)cc1 (centres undefined) | ? | -14%[46.1 µM] | -3% | -22%[46.1 µM] | 18% | -3%
CCN1C/C(=C/c2ccc(OC)c(O)c2)C(=O)/C(=C/c2ccc(OC)c(O)c2)C1 | -103* | . | ? | . | -21% | ?
CCSc1ncc(Cl)c(C(=O)Nc2ccc(S(=O)(=O)N(C)c3ccccc3)cc2)n1 | -22 | ? | -18% | -19%[46.1 µM] | -5% | -10%
CCCC1=Nc2cc(C(=O)NCCOC)ccc2Sc2ccccc21 | -97* | ? | ? | ? | -13% | -27%
CC(C)(C)OC(=O)N1CCC(c2c(C(=O)N3CCCCC3)cnn2-c2ccc(Cl)cc2)CC1 | 3 | ? | -12% | . | -4% | -17%
SMILES | HCMV antiviral | LASV entry inh | VACV mCherry inh | Marburg entry inh | FMDV antiviral | VACV Venus inh
CC(C)COCc1ccc(O)c2ncccc12 | ? | ? | 10µM* | ? | -15% | ?
Cc1cc(C)n(-c2ccc(C(=O)Nc3ccc(S(=O)(=O)NCc4ccco4)cc3)cc2)n1 | -96* | ? | ? | 13µM*! | ? | ?
Cc1ccc(N(C)C)cc1 | 37 | . | . | . | . | .
Cc1sc(NC(=O)CSC2=NCCS2)nc1-c1ccccc1 | -24 | ? | -20% | ? | ? | -13%
CCCN(CCC)CC(O)Cn1cc(/C=C/C(=O)c2ccccc2)c2ccccc21 (centres undefined) | -27 | . | . | . | -19% | .
C[C@H]1CC[C@H]2C(=O)N(Cc3ccc(Cl)cc3)C[C@@H](O)CN2[C@H]1c1ccc(Br)cc1 | . | . | . | -7%[14.2 µM] | . | .
COc1ccc2cc(C(N)=O)c(=Nc3ccc(C)cc3)oc2c1 | -83* | ? | -14% | ? | 10% | -6%
Cc1ccc(NC(=O)c2cc(-c3cc(C)c(C)cc3O)n[nH]2)cc1C | -40 | . | . | . | -5% | .
O=C(CSc1n[nH]c(-c2ccccc2Cl)n1)N1CCN(c2ccccc2)CC1 | 37 | -4%[46.1 µM] | -7% | . | 35µM* | -3%
C[C@@H]1CN([C@@H](C)CO)C(=O)CCCn2cc(nn2)CO[C@H]1CN(C)C(=O)Nc1ccnc(N2CCOCC2)c1 | 19 | . | . | . | . | .
CC(=O)c1cccc(NC(=O)CN2C(=O)c3ccccc3Sc3ncccc32)c1 | 21 | -11%[46.1 µM] | -5% | . | 40µM* | 4%
C#CCNc1c2c(nc3ncnn13)CC(C)CC2 (centres undefined) | -101* | . | -6% | . | -6% | -16%
CCC(CC)C(=O)c1c[nH]c(C(=O)NCc2ccco2)c1 | 44 | ? | . | -7% | 17% | .
O=C(Cn1c(=O)n(Cc2ccco2)c(=O)c2sc3ccccc3c21)Nc1ccc(F)cc1F | -74* | 1%[46.1 µM] | -11% | -17%[46.1 µM] | -23% | -8%
O=C(N/N=C/c1cc([N+](=O)[O-])ccc1O)c1cc(-c2ccccc2)nc2ccccc12 | -100* | 8.9µM* | ? | 2.5µM* | -28% | -10%
Cc1ccc(C(=O)CSc2nc3cc(S(=O)(=O)N4CCOCC4)ccc3o2)cc1 | -18 | -19% | -16% | -17% | -15% | -12%
Cc1ccc(Cl)cc1-n1ncc2c(Nc3ccc4c(c3)OCCO4)ncnc21 | -88* | ? | -18% | . | ? | -19%
C/C(CCc1ccccc1)=N\NC(=O)COc1ccccc1C | 26 | . | i | ? | -1% | -4%
CCOc1ccc(C(=O)N/N=C/c2ccccc2[N+](=O)[O-])cc1 | 10 | ? | -14% | 12µM* | ? | -18%
CC(C)(C)C(=O)COc1ccccc1[N+](=O)[O-] | ? | -28%[46.1 µM] | -20% | ? | 10% | -1%
NNC(=O)c1ccc(Cn2cc(Br)c(N)n2)cc1 | -20 | 2% | -18% | -5% | -3% | -19%
CC(C(=O)NC1CCCCCC1)N(c1ccccc1)S(C)(=O)=O (centres undefined) | 81 | -2% | -12% | 8.2µM* | 14% | 0%
O=C(CCCn1c(=O)[nH]c2ccsc2c1=O)N1CCN(c2cccc(C(F)(F)F)c2)CC1 | -105* | -21%[46.1 µM] | -27% | -1%[46.1 µM] | ? | -20%
CC(C)[C@@H](OCc1ccccc1)[C@H](C)/C=N/OC[C@@H](O)[C@H]1O[C@@H]2OC(C)(C)O[C@@H]2[C@H]1O | . | . | . | -5%[14.2 µM] | . | .
